This is a sample that favours compounds with a hit; in the whole collection about 12% have one here.
WT yeast gro inh – growth inhibition of WT yeast, mitochondrial fusion screen; 190,000 compounds, 2.1% hits; AID 1362; mitochondrial fusion phenotypic screen, WT strain; inhibition, % at 10 µM; in the data active = inhibition above about 58%; tested in S. cerevisiae
L major viab – inhibitors of Leishmania major promastigote growth | inhibition, % at 10 µM | 200,000 compounds, 9% hits | Leishmania major promastigotes, resazurin fluorescence viability; in the data active = inhibition above about 50%;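 note: promastigotes grown with compound for 44 hours at 28 °C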
Calpain2 inh – blocks pig calpain II enzyme activity; 220,000 compounds, 0.37% hits; purified calpain II, fluorogenic peptide substrate, 30 min; AID 1236; inhibition, % at 16 µM;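 active = inhibition above about 50%, limit read from the data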
Cl transport mod – modulates chloride dependent transport by human KCC2; KCC2 cells, thallium flux FluoZin-2 fluorescence; B-score of Tl+ flux slope (higher = more flux/activation; lower = inhibition) at 10 µM; 190,000 compounds, 2.2% hits; AID 1456;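 active = thallium flux slope and its plate-corrected score both differing from the plate sample mean at a set confidence after two filtering rounds, in either direction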;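 note: slope of fluorescence scaled to starting intensity during 10 to 20 s after thallium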
Target sequence (Q9H2X9 whole entry, looked up): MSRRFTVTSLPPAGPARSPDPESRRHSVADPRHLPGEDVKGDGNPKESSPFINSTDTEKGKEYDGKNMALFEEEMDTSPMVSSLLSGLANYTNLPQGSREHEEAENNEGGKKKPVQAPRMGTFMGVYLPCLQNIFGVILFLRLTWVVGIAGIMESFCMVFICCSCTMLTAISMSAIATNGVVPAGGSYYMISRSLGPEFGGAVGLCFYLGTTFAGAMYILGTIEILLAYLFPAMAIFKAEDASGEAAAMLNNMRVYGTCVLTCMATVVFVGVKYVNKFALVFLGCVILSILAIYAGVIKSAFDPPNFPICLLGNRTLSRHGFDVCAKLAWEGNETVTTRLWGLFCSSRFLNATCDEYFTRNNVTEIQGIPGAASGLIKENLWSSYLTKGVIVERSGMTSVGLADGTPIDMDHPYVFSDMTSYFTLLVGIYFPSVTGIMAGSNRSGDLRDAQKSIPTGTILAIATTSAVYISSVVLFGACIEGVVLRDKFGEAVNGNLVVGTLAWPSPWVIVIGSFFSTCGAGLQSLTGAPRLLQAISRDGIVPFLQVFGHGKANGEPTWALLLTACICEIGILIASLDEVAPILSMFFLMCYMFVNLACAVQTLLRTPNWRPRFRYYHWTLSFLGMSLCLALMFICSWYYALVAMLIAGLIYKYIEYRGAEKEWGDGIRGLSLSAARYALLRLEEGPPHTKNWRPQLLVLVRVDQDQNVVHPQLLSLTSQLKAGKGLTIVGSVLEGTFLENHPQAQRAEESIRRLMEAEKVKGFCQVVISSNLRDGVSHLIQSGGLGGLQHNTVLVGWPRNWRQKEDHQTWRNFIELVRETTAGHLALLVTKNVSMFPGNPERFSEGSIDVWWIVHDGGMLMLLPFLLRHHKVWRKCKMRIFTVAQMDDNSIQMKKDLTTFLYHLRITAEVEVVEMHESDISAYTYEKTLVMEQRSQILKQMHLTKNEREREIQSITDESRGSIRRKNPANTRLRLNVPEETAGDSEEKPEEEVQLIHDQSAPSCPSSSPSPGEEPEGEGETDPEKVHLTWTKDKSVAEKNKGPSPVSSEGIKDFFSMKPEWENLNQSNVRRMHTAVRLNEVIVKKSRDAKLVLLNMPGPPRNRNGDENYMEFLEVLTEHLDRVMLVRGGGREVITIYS
ROMK mod – modulates human ROMK potassium channel activity. B-score at 10 µM. 130,000 compounds, 2% hits. Tet-inducible ROMK, thallium flux fluorescence; actives lie on both sides. AID 1918. P48048;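 active = signal ratio slope over the read window, or its plate-corrected B-score, at least 3 SD from the plate mean, either direction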;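 note: B-score of the F/F0 ratio slope over 7 to 12 s after thallium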
Starred values were filed as active, the others as inactive; / = no result given.

SMILES	WT yeast gro inh	L major viab	Calpain2 inh	Cl transport mod	ROMK mod
COc1ccc(N=c2cc(-c3ccc(O)cc3)oc3ccccc23)cc1	25.2	81.3*	-10.0	-0.195	/
O=C(NC(=S)N1CCN(c2c(Cl)cccc2[N+](=O)[O-])CC1)c1cccs1	77.8*	3.6	32.6	/	/
CC(=O)Nc1ccc(NC(=O)CSc2ccccn2)cc1	-11.8	22.0	12.7	0.342	/
CC(C)(CO)CNC(=O)c1ccc(OC2CCN(C(=O)C3CC3)CC2)cc1	10.1	1.1	-9.6	0.0827	-0.0338
CC(=O)C1=C(C)NC(SCC(N)=O)=C(C#N)C1C (stereo not given)	1.6	-3.5	2.9	0.481	/
COc1ccc(C)cc1NC(=O)C(OC(=O)c1ccc([N+](=O)[O-])o1)c1ccccc1 (stereo not given)	53.9	-6.7	-24.8	-0.956	-0.274
CCOC(=O)c1c(C)nc2sc3c(=O)n(-c4ccc(C(C)=O)cc4)nnc3c2c1-c1ccc(Cl)cc1	13.5	54.2*	-71.5	/	/
COc1ccc(/C=N/N=C2/SCC(=O)N2Cc2ccccc2)cc1	/	/	-319.1	0.606	/
O=C(NCc1cccnc1)c1ccc(CN2CCc3ccccc3C2)cc1	-0.7	63.0*	-0.8	/	-1.08
CC(C)NS(=O)(=O)c1cc(C(=O)O)ccc1Cl	3.8	-0.3	27.5	-0.459	-0.00367
Cc1nc(-c2ccccc2)sc1C(=O)CSc1ccc(Br)cc1	17.3	-4.0	16.4	/	/
Cn1c(=O)c2c(nc(-n3ccnc3)n2Cc2ccccc2)n(C)c1=O	-10.7	8.0	-15.5	/	/
CCOc1cc(N2CCOCC2)c(OCC)cc1NC(=O)Cc1cccc(OC)c1	7.0	2.8	6.1	0.0826	/
Brc1ccccc1OCCCCCN1CCOCC1	19.4	92.9*	-3.7	-0.347	0.326
Cc1noc(C)c1S(=O)(=O)Nc1ccc(O)c2c(=O)cc(-c3ccccc3Cl)oc12	/	/	-9.9	-2.55	/
COc1cccc(COc2ccc3c(C)c(Cc4ccccc4)c(=O)oc3c2)c1	/	-1.2	/	/	/
CCOC(=O)c1cnc(Nc2nc3ccccc3o2)nc1CN1CCN(C)CC1	19.5	76.5*	31.1	-1.53	/
CC(C)c1ccc(/C=C/C(=O)Nc2ccc(CN3CCOCC3)cc2)cc1	/	/	-24.2	-1.65	/
COc1ccc(OC)c(NC(=O)c2nnn(Cc3ccccc3C)c2N)c1	46.2	20.1	34.0	-0.433	/
COc1cc(CNCCO)cc(Br)c1OCc1ccccc1Cl	78.6*	99.8*	15.4	0.144	/
CCN(Cc1ccncc1)Cc1c(O)ccc2cc(Br)ccc12	-3.6	-2.2	-24.2	-0.685	-0.117
COc1ccc(-c2cc(=Nc3ccc(C)cc3)c3ccccc3o2)cc1	4.0	63.5*	-6.4	/	/
Cc1sc2nc(C(C)C)nc(SCC(=O)NCc3ccco3)c2c1C	31.0	-5.0	-59.8	33.3*	/
NC(N)=Nc1nc2ccccc2o1	/	/	5.3	0.979	/
CC(C)C(NC(=O)c1ccc(C(C)(C)C)cc1)C(=O)NC1=NCCS1 (stereo not given)	62.9*	29.2	14.7	/	1.57
SMILES	WT yeast gro inh	L major viab	Calpain2 inh	Cl transport mod	ROMK mod
Cc1ccccc1-c1n[nH]c(=S)n1Cc1ccccc1	13.4	-6.1	-12.2	-0.931	0.631
O=C(OCC(=O)N1CCc2ccccc21)c1cccc(S(=O)(=O)N2CCCc3ccccc32)c1	-11.1	97.9*	-4.2	-0.504	-0.337
CC(C)OC(=O)C(=O)NNc1ccccc1	72.2*	41.9	17.3	0.08	0.86
S=C(Nc1ccccc1)Nc1nc2ccccc2n1CCOc1ccc(Cl)cc1	1.7	66.4*	-0.2	3.05	/
O=C(CN1CCCc2ccccc21)Nc1ccc(F)cc1[N+](=O)[O-]	-0.9	-3.3	-8.3	-0.319	-0.0261
COc1ccc(/C=C/C(=O)c2ccc3c(c2)OCCO3)cc1[N+](=O)[O-]	1.6	43.5	0.4	-0.344	-0.298
CCN(Cc1ccccc1)C(c1cccs1)c1nnnn1C1CCCCC1 (stereo not given)	75.3*	31.2	39.6	1.44	/
CCCCNCc1cc(Br)c(OCc2cccs2)c(OC)c1	0.9	100.6*	-12.8	-1.06	/
CC1CC(c2ccccc2)n2nc(NC(=O)c3ccco3)nc2N1 (stereo not given)	-3.7	-5.5	9.8	1.43	-6.57*
Cc1ccc(-c2nnc(CSc3nc(C(C)C)nc4sc(C)c(C)c34)o2)cc1	9.2	-0.8	-15.1	9.06*	-0.885
CCCOc1cccc(-c2nn(-c3ccccc3)cc2/C=C(\C#N)C(=O)NCCCn2ccnc2)c1	8.2	89.3*	-25.3	-0.783	/

Assay outcomes deposited in PubChem by several laboratories.
